# Screening results (PubChem BioAssay)
# Compounds with a hit are over-represented: about 0.87% of the library has one in this group of screens.
# BLM inh – Bloom syndrome helicase (human) inhibition | Potency, µM (doses to about 56.1 µM), for the others: at the top dose activity change, negative = inhibition, hits mostly inhibitors | actives 0.2% (n = 350,000) | recombinant BLM DNA unwinding, fluorescence dequenching;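 also: plate controls were vehicle for no effect and no enzyme for full effect; nearly all actives have a fitted effect of over 35% in size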
# WRN helicase inh – inhibitors of human WRN helicase | WRN helicase unwinding, fluorescent forked duplex, kinetic | Potency, µM (series often up to 114 µM), for inactives: at the top dose activity change, negative = inhibition, most hits filed as inhibitors | Q14191 | actives 0.46% (n = 360,000); also: nearly all actives have a fitted effect of over 55% in size
#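 Kinetic fluorescence helicase assay: unwinding of a quenched forked DNA duplex (100 nM final) with 2 mM ATP final raises red fluorescence (525/598 nm). Compounds sat 15 min at room temperature with 20 nM WRN beforehand.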
# FEN1 inh – human FEN1 inhibition. P39748. Recombinant FEN1 flap cleavage, fluorescence, 15 min. Potency, µM (doses to about 114 µM), inactives show top-dose activity change, negative = inhibition, usual class: inhibitors. actives 0.35% (n = 390,000); also: nearly all actives have a fitted effect of over 65% in size
#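 Concentration–response screening of FEN1 (10 nM): 15 min compound preincubation at room temperature, reaction started with 50 nM substrate and read at 0 and 15 min. Corrected, normalized data were fitted by a four-parameter Hill equation.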
# RECQ1 inh-1 – RECQ1 (human) helicase inhibition. actives 0.54% (n = 240,000). Potency, µM (titrated, usually from 57.3 µM), for the others: top-dose activity, negative = inhibition, most hits filed as inhibitors. P46063. RECQ1 DNA unwinding, red fluorescence kinetic read;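 also: plate controls were vehicle for no effect and no enzyme for full effect; nearly all actives have a fitted effect of over 30% in size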
#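 RECQ1T1 50 nM; forked duplex (20 bp + 30-nt ss tails) 200 nM, ATP 2 mM final; pH 8.0, 2 mM MgCl2, 2.5 ug/ml poly(dI-dC); 15 min compound preincubation; discontinuous kinetic read over 2 h at RT.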
# APEX1 inh – blocks human APE1 abasic DNA cleavage; P27695; recombinant APE1, TAMRA/BHQ-2 abasic DNA cleavage fluorescence; Potency, µM (top dose mostly 65.8 µM), for the others: top-dose activity change, negative = inhibition, most hits filed as inhibitors; actives 0.35% (n = 350,000);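 also: plate controls were vehicle for no effect and reference inhibitor for full effect; nearly all actives have a fitted effect of over 55% in size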
#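 Incision of a quenched TAMRA/BHQ-2 THF abasic-site duplex (50 nM) by 0.75 nM APE1, after 15 min compound preincubation, measured as fluorescence increase over three 60 s reads. Values normalized to buffer, DMSO and NSC13755 control wells.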
# RECQ1 inh conf – confirmation of human RECQ1 helicase inhibitors. shares compounds with RECQ1 inh-1. RECQ1 helicase DNA unwinding, fluorescence. Potency, µM (top dose mostly 229 µM), for inactives: at the top dose activity change, negative = inhibition, hits mostly inhibitors. actives 28% (n = 610); also: nearly all actives have a fitted effect of over 45% in size
# ADP FP counter – ADP displacement flagged in RECQ1 inhibitor counter-screen; ADP fluorescence polarization displacement counterscreen; Potency, µM (highest dose often 228 µM), for inactives: at the top dose activity change, negative = inhibition, actives largely listed as inhibitors; shares compounds with RECQ1 inh-1; AID 2711; actives 27% (n = 530); also: nearly all actives have a fitted effect of over 45% in size
# RECQ1 inh-2 – confirmation of human RECQ1 helicase inhibitors; shares compounds with RECQ1 inh-1; Potency, µM (series often up to 119 µM), inactives show at the top dose activity, negative = inhibition, actives largely listed as inhibitors; AID 504841; actives 15% (n = 1,100); recombinant RECQ1 DNA unwinding, red fluorescence; also: nearly all actives have a fitted effect of over 50% in size
# Starred values were filed as active, the others as inactive; i = inactive; ? = inconclusive; . = not tested or not shown; [ ] = remark or other dose. Calls follow the shape of the dose curve; as a rule, active = well fitted curve in the direction sought with a large enough effect; inconclusive = small, poorly fitted or top-dose-only effect, or another doubt; inactive = no such curve, though single readings can be large; an effect the other way counts as inactive or inconclusive. Unless noted, % is scaled to controls: 0 for no effect and ±100 for the full control effect; potency is read from the fitted curve at half-maximal effect.
SMILES,BLM inh,WRN helicase inh,FEN1 inh,RECQ1 inh-1,APEX1 inh,RECQ1 inh-2,others
COc1ccc(S(=O)(=O)NCCSCc2ccco2)cc1,-16%,-13%,1%,?,?,-15%,
c1cc(-c2cnn3cc(-c4ccc(OCCN5CCCCC5)cc4)cnc23)ccn1,55%,.,.,0%,-1%,.,
Cc1ccc(-c2nc3c(c(=O)[nH]c(=O)n3Cc3ccccc3)n2C)o1,?,-13%[11.6 µM],1%,14µM*,22µM*,?,RECQ1 inh conf=?
CC1=C(c2ccc(F)cc2)S(=O)(=O)N=C1N1CCC(C(=O)NCCc2cccc(C)c2)CC1,-3%,.,-4%,.,.,.,
CCn1cc(C(=O)OCC(=O)Nc2c(C)n(C)n(-c3ccccc3)c2=O)c(=O)c2ccc(C)nc21,-1%,-7%,-7%,i,0%,.,RECQ1 inh conf=11%;ADP FP counter=?
Cc1ccc(C)c(NC(=O)C2CCCN2S(=O)(=O)c2ccc3c(c2)CCCC(=O)N3)c1 (centres undefined),0%,.,18%,.,.,.,
CCN(CC)c1ccc(NC(=O)CSc2nc(C)cc(=O)[nH]2)cc1,1%,-3%,-1%,-5%,-2%,.,
Cc1n[nH]c(C)c1N1C(=O)c2cccc3c(N4CCCCCC4)ccc(c23)C1=O,-4%,-10%,-23%,28µM*,-2%,79µM*,
Cc1nnc2ccc(-c3ccc(NC(=O)Cc4cccs4)cc3)nn12,-12%,?,-8%,32µM*,?,-29%,
COc1cc(O)c2c(c1)OC(C)(C)CC2=O,-4%,3%,-4%,-17%,1%,.,
Cc1ccc(N2CC(C(=O)NCc3ccc(C)n3C)CC2=O)cc1 (centres undefined),-9%,-1%,7%,?,-7%,-9%,
Oc1ccc(N=Cc2ccc(-c3cccs3)s2)cc1,?,50µM*,?,6.3µM*,?,.,RECQ1 inh conf=10%[114 µM];ADP FP counter=50µM*
Cc1ccc(SCC(c2ccccc2)N2CCN(C)CCC2=O)cc1 (centres undefined),-14%,.,-11%,4%,10%,.,
O=C1/C(=C/c2cccc(O)c2)SC(=S)N1CC1CCCO1 (centres undefined),-3%,0%,-1%,5%,-1%,.,
O=C(/C=C/c1ccc(C(F)(F)F)cc1)OC(C(=O)NC1CC1)c1ccccc1 (centres undefined),.,.,16%,.,.,.,
CCCN(c1ccccc1F)S(=O)(=O)c1ccc2c(c1)C(C)(C)C(=O)N2C,-7%,.,-8%,.,.,.,
CCn1c(SC(C)C(=O)O)nc2sc3c(c2c1=O)CCC3 (centres undefined),-10%,56µM*,-19%,?,?,?,
Cc1ccc(Cl)cc1N1CCN(C(=O)c2cccn2-c2nnc(N3CCCC3)s2)CC1,-2%,.,11%,.,.,.,
CC(C)c1ccc(Nc2nc(Nc3ccc(Cl)cc3)nc(N3CCOCC3)n2)cc1,.,.,-16%,.,.,.,RECQ1 inh conf=-14%[69.1 µM]
COc1ccc(CN(C(=O)c2ccc(-c3ccccc3)[nH]2)C(C(=O)NCC2CCCO2)c2ccc(C)o2)cc1 (centres undefined),-12%,-7%,-13%,25µM*,6%,-12%,
Cc1ccc(CCNC(=O)CCSCc2ccccc2Cl)cc1,-5%,.,-1%,.,.,.,
